HSP90 inh = inhibitors of HSP90 luciferase refolding in rabbit reticulocyte lysate; luciferase refolding luminescence, 3 h; inhibition, % at 5.6 µM; actives 0.91% (n = 290,000); AID 1789;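 active = inhibition above the screen-wide mean plus 3 SD, computed separately per campaign, cut at about 16% in these data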;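 note: 0% = DMSO wells and 100% = 60 µM geldanamycin wells; inhibitors lower the luminescence because luciferase stays unfolded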
Mdm2-MdmX inh = inhibitors of human Mdm2/MdmX interaction; SaOS-2 split-luciferase Mdm2/MdmX complementation, luminescence; inhibition, % at 8 µM; actives 3% (n = 330,000); O15151+Q00987;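 active = inhibition of at least 50% at 8 µM in the primary screen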
KKLEB cytotox = CF airway cell cytotoxicity counter-screen; actives 0.36% (n = 360,000); KKLEB CF airway cells viability, ATPlite luminescence, overnight; hits give low values; cells stimulated with P. aeruginosa culture filtrate; activity change (cytotoxicity), % at 5 µM;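 active = corrected activity change at or below -50% at 5 µM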
LGR2 inh = Drosophila LGR2 receptor signaling inhibition; inhibition, % at 9.99 µM; HEK293 LGR2, CRE-luciferase, bursicon-stimulated, 4 h; actives 0.35% (n = 380,000); AID 720647;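 active = drop in luminescence signal, shown as inhibition above about 50% in the replicate tests, limit read from the data, passing the limit was not always enough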;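 note: agonist challenge used bursicon conditioned medium at about half maximal strength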
Peg3 prom inh = reduces Peg3 promoter-driven luciferase expression in HeLa | actives 1.7% (n = 360,000) | AID 588405 | inhibition, % at 20 µM | HeLa PEG-Prom luciferase reporter, luminescence, overnight;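 active = inhibition of at least 50% at 20 µM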
CF NFkB inh = cystic fibrosis NF-kB activation inhibition | KKLEB NF-kB-GFP reporter, PAF-induced, GFP fluorescence overnight | inhibition, % at 5 µM | actives 0.86% (n = 360,000);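 active = at least 50% inhibition at 5 µM, scaled per plate between neutral and stimulator controls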;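 note: PAF is a Pseudomonas aeruginosa culture filtrate used as stimulus; plate controls were PAF-stimulated DMSO wells for no effect and unstimulated DMSO wells for full effect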
The depositor's hits bear a star; ? = inconclusive; nt = no result shown. Shown are actives, neighbours in structure and some others; about 3.6% of the full set was active somewhere.

SMILES	HSP90 inh	Mdm2-MdmX inh	KKLEB cytotox	LGR2 inh	Peg3 prom inh	CF NFkB inh
COCC(C)NC(=O)CCS(=O)(=O)c1nc(-c2ccc(OC)cc2)cc(C(F)(F)F)n1 (configuration not stated)	4	43	-76*	nt	110*	86*
CCN1/C(=C/c2ccc3cc(C)ccc3[n+]2CC)Sc2cc(C)ccc21	3	nt	-11	22	97*	-434
CCCNC(=O)N1C[C@@H](O)COC[C@@H]2O[C@@H](CC(=O)N[C@@H]3CCN(Cc4ccccc4)C3)CC[C@H]21	nt	nt	nt	8	nt	nt
O=C(c1ccc(F)cc1)N1CCCCN2[C@@H](CO)[C@H](c3ccc(/C=C/c4ccccc4)cc3)[C@@H]2C1	nt	nt	nt	20	nt	nt
COc1cc(/C=N\NC(=O)c2ccc(-c3ccccc3)cc2)cc(Br)c1O	1	-7	-1	-6	-54	65*
CCOc1cccc2cc(C(=O)N3CCOCC3)c(=O)oc12	0	8	1	7	-12	2
COC(=O)c1c(C)oc2ccc(N(C(=O)c3ccncc3)S(=O)(=O)c3ccccc3)cc12	3	35	7	nt	47	10
COC(=O)c1cc(=O)n(-c2ccc(F)cc2)c(=Nc2ccc(F)cc2)s1	-1	42	-15	?	93*	18
COc1ccccc1Nc1nc(NCc2ccco2)c2ccccc2n1	4	23	-12	nt	-47	4
COc1ccc(-c2cn3c(C)c(C(=O)N4CCN(c5ccc(F)cc5)CC4)sc3n2)cc1	68*	10	0	-17	-6	16
CN(C)CC(=O)N1CC[C@@H]2[C@H]1c1cc(Br)ccc1N(C)[C@H]2CO	nt	nt	nt	15	nt	nt
CO[C@H]1CN(C)C(=O)c2cc(NC(=O)c3ccccc3F)ccc2OC[C@@H](C)N(CC2CC2)C[C@H]1C	nt	nt	nt	11	nt	nt
Cc1cc(C)n(-c2nc(NCCCN(C)C)c3c4c(sc3n2)COC(C)(C)C4)n1	-4	29	-17	-15	6	10
CN(C)c1ccc(Nc2nc(N)c([N+](=O)[O-])c(N3CCOCC3)n2)cc1	1	21	-10	23	52*	16
O=C(c1c[nH]c2ccccc12)C(O)C(c1ccccc1)N1CCOCC1 (configuration not stated)	-3	2	-9	nt	0	11
O=C1c2ccccc2C(=O)C1c1ccc2ccccc2n1	0	35	-68*	nt	53*	-185
CC(CCc1ccccc1)NC(=O)c1ccc(C(=O)NC(C)CCc2ccccc2)cc1 (configuration not stated)	3	44	1	nt	59*	37
CCC(C)Sc1cccc(-c2nc3ccc(C)cn3c2NCc2ccccc2)c1 (configuration not stated)	nt	36	3	?	83*	10
C[C@H]1CCCCO[C@H](CN(C)Cc2ccc(C(=O)O)cc2)[C@@H](C)CN([C@@H](C)CO)C(=O)c2cc(NC(=O)Nc3ccccc3)ccc2O1	nt	nt	nt	17	nt	nt
CNS(=O)(=O)c1ccc2c(c1)NC(=O)C1CCCN21 (configuration not stated)	-3	-9	8	4	81*	-30
Cc1ccc(S(=O)(=O)Nc2cccc3c2O[C@H](CN(C)Cc2ccccc2)[C@@H](C)CN([C@@H](C)CO)C3=O)cc1	nt	nt	nt	-6	nt	nt
O=C1/C(=C\c2ccccc2)CN(C(=O)CCN2CCCCC2)C/C1=C/c1ccccc1	nt	nt	-54*	104*	97*	91*
Cn1ccnc1Sc1cc(NCCCO)c([N+](=O)[O-])c2nonc12	1	26	18	7	85*	-19
